Values joined by “and” are separate entries in the source; they are usually repeats but may differ in a detail not shown here. Identical values can stand only once. The campaign covered roughly 5,500 compounds. About 2,000 (36%) were called active. Roughly 18% stayed inconclusive and do not appear here. Rule as the data show it: active = normalized growth mostly below about 0.91 (no sharp cut-off); inconclusive = no clear call, values can overlap the other calls; inactive = mostly above about 0.92. Some of the results follow.
Assay: chemical genetic growth profiling, strain panel (AID 1159580);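 also: tested at 20 µM; growth read once vehicle control cultures reached saturation at 30 °C; 1 = growth at the plate median or of vehicle wells; lower values mean less growth of the strain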
Settings: S. cerevisiae deletion strains, growth OD

Measured: normalized growth

NC[C@@H]1O[C@H](O[C@@H]2[C@@H](CO)OC(O[C@@H]3[C@@H](O)[C@H](N)C[C@H](N)[C@H]3O[C@H]3O[C@H](CO)[C@@H](O)[C@H](O)[C@H]3N)[C@@H]2O)[C@H](N)[C@@H](O)[C@@H]1O (stereo partly drawn)
inactive: locus YAL021C, strain ccr4, hits give low values 0.996 | locus YAL026C, strain drs2, hits give low values 0.992 | locus YAL030W, strain snc1, hits give low values 0.995 | locus YBL061C, strain skt5, hits give low values 0.995 | locus YBR009C, strain hhf1, hits give low values 0.986 | locus YBR021W, strain FUR4, hits give low values 1.03 | locus YBR023C, strain chs3, hits give low values 0.999 | locus YBR171W, strain sec66, hits give low values 0.973 | locus YBR229C, strain ROT2, hits give low values 0.96 | locus YBR231C, strain swc5, hits give low values 0.992 | locus YBR279W, strain paf1, hits give low values 0.992 | locus YCL011C, strain gbp2, hits give low values 0.985 | locus YCL016C, strain dcc1, hits give low values 0.988 | locus YCL029C, strain bik1, hits give low values 1 | locus YCL061C, strain MRC1, hits give low values 0.953 | locus YCL069W, strain vba3, hits give low values 0.992 | locus YCR088W, strain abp1, hits give low values 0.997 | locus YDL005C, strain med2, hits give low values 0.992 | locus YDL035C, strain GPR1, hits give low values 0.996 | locus YDL040C, strain nat1, hits give low values 0.984 | locus YDL074C, strain BRE1, hits give low values 0.961 | locus YDL101C, strain DUN1, hits give low values 0.98 | locus YDL134C, strain PPH21, hits give low values 1.01 | locus YDL185W, strain tfp1, hits give low values 0.982 | locus YDL192W, strain arf1, hits give low values 0.991 | locus YDR001C, strain nth1, hits give low values 0.995 | locus YDR069C, strain doa4, hits give low values 0.994 | locus YDR101C, strain arx1, hits give low values 0.985 | locus YDR137W, strain rgp1, hits give low values 1.01 | locus YDR159W, strain sac3, hits give low values 0.966 | locus YDR162C, strain NBP2, hits give low values 0.998 | locus YDR195W, strain ref2 0.981 | locus YDR297W, strain sur2, hits give low values 0.992 | locus YDR318W, strain mcm21, hits give low values 1 | locus YDR334W, strain swr1, hits give low values 0.989 | locus YDR335W, strain msn5, hits give low values 0.998 | locus YDR388W, hits give low values 0.992 | locus YDR392W, strain spt3, hits give low values 0.974 | locus YDR502C, strain sam2, hits give low values 0.988 | locus YEL003W, strain gim4, hits give low values 0.986 | locus YEL037C, strain rad23, hits give low values 0.977 | locus YEL061C, strain CIN8 (second series), hits give low values 0.988 | locus YEL061C, strain CIN8, hits give low values 0.985 | locus YER015W, strain faa2, hits give low values 0.995 | locus YER016W, strain bim1, hits give low values 0.989 | locus YER110C, hits give low values 0.994 | locus YER111C, strain swi4, hits give low values 0.988 | locus YER155C, strain BEM2 (second series), hits give low values 0.985 | locus YER155C, strain BEM2, hits give low values 1 | locus YER167W, strain BCK2, hits give low values 1.01 | locus YFR010W, strain ubp6, hits give low values 0.996 | locus YGL078C, strain dbp3, hits give low values 0.995 | locus YGL086W, strain mad1, hits give low values 0.983 | locus YGL167C, strain pmr1, hits give low values 1 | locus YGL173C, strain kem1, hits give low values 0.984 | locus YGL227W, strain vid30, hits give low values 0.999 | locus YGL240W, strain doc1, hits give low values 0.991 | locus YGL248W, strain PDE1, hits give low values 0.969 | locus YGL253W, strain hxk2, hits give low values 0.988 | locus YGR078C, strain PAC10, hits give low values 0.968 | locus YGR135W, strain pre9, hits give low values 1.05 | locus YGR229C, strain SMI1, hits give low values 1 | locus YGR252W, strain gcn5, hits give low values 1.02 | locus YHR013C, strain ard1, hits give low values 0.988 | locus YHR027C, strain rpn1, hits give low values 0.999 | locus YHR030C, strain SLT2, hits give low values 1 and 0.966 | locus YHR079C, strain IRE1 (second series), hits give low values 0.993 | locus YHR079C, strain IRE1, hits give low values 0.974 | locus YHR094C, strain hxt1, hits give low values 0.997 | locus YHR129C, strain ARP1, hits give low values 1 | locus YHR142W, strain chs7, hits give low values 0.983 | locus YHR200W, strain rpn10, hits give low values 0.993 | locus YIL066C, strain RNR3, hits give low values 0.969 | locus YIL073C, strain SPO22, hits give low values 1.07 | locus YIL125W, strain kgd1, hits give low values 0.992 | locus YIR030C, strain dcg1, hits give low values 0.993 | locus YJL092W, strain hpr5, hits give low values 0.993 | locus YJL095W, strain BCK1 (second series), hits give low values 0.992 | locus YJL095W, strain BCK1, hits give low values 0.959 and 0.976 | locus YJL115W, strain asf1, hits give low values 0.984 | locus YJL129C, strain trk1, hits give low values 0.977 | locus YJL134W, strain LCB3, hits give low values 0.999 | locus YJL154C, strain vps35, hits give low values 0.987 | locus YJL164C, strain tpk1, hits give low values 0.948 | locus YJL166W, strain qcr8, hits give low values 0.986 | locus YJL168C, strain set2, hits give low values 0.987 | locus YJL187C, strain SWE1 (second series), hits give low values 0.954 | locus YJL187C, strain SWE1, hits give low values 0.992

Reference: PubChem BioAssay AID1159580 (chemical genetic matrix, 2015)
